IDE cell activ – IDE (human) activation, cell-based | HEK cells, FAbeta-B cleavage, fluorescence polarization; 0% vehicle, 100% cell-free pure enzyme wells | activation, % at 5.96 µM | 340,000 compounds, 0.073% hits;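 active = activation above the mean of all tested compounds plus 3 SD, set per screening campaign, cut at about 17% in these data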
IDE cell inh – cellular human IDE inhibition. P14735. inhibition, % at 5.59 µM. HEK cells, FAbetaB cleavage, fluorescence polarization. 320,000 compounds, 0.41% hits;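 active = percent inhibition above the average of all tested compounds plus 3 SD, set per screening campaign, cut at about 16% in these data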;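 also: IDE supplied by intact live HEK cells; FP after avidin binding of uncleaved biotin substrate so inhibition keeps polarization high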
LANA-H2A inh – blocks KSHV LANA binding to histone H2A/H2B. cell-free LANA-H2A/H2B peptide, fluorescence polarization. inhibition, % (no concentration beside the values). 320,000 compounds, 0.6% hits. AID 2629; in the data active = inhibition mostly above about 10%, no sharp cut-off; inactive = mostly below about 6.7%
HDAC3 inhib – human HDAC3 inhibition; recombinant HDAC3, fluorogenic peptide/trypsin coupled, fluorescence; 320,000 compounds, 0.15% hits; inhibition, % at 8.3 µM; O15379; in the data active = inhibition above about 26%, passing the limit was not always enough; inconclusive = no clear call, values can overlap the other calls
Target sequence (O15379 whole entry, looked up): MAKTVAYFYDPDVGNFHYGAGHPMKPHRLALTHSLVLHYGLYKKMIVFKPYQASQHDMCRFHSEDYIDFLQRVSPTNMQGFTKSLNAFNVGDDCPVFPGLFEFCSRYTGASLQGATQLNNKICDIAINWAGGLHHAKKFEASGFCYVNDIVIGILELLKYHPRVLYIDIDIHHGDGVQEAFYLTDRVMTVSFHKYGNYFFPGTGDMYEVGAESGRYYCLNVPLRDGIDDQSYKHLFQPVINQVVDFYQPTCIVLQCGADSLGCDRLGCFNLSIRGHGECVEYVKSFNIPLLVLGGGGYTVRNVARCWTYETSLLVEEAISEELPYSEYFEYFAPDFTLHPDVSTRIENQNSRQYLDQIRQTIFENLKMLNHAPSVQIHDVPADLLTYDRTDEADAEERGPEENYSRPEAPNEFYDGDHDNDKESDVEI
Numbers stand for hits; 0 = inactive; ? = inconclusive; - = no result shown; + = active, no number. Rows were chosen to be rich in hits. Some 1.1% of all compounds tested hit in one or more screens of this group.

SMILES | IDE cell activ | IDE cell inh | LANA-H2A inh | HDAC3 inhib
O=C(OCC(O)CO)c1ccccc1Nc1ccnc2cc(Cl)ccc12 (stereo not drawn) | 0 | 0 | 0 | 0
O=C1c2cccc3cccc(c23)C(=O)N1CCCc1n[nH]c(=S)n1-c1ccccc1 | 0 | 0 | 0 | 0
CN(C)c1ccc(NC(=O)COC(=O)c2ccc3c(c2)OCO3)cc1 | 0 | 0 | 0 | 33
C#C[C@]1(O)CC[C@H]2[C@@H]3CCc4cc(O)ccc4[C@H]3CC[C@@]21C | 0 | 0 | 0 | 0
Cc1oc2c(C)c3oc(=O)c(CCC(=O)NCCN4CCOCC4)c(C)c3cc2c1C | 0 | 0 | 14 | 0
Cc1ccccc1Nc1nc(N)nc(CN(C)c2ccccc2)n1 | 0 | 0 | 28 | 0
CN(C)CCCNC(=S)N(CCCN(C)C)Cc1cc2cc3c(cc2[nH]c1=O)OCO3 | 0 | 0 | 20 | 0
CC1CCC(C(C)C)C(OC(=O)Cn2c(-c3ccccc3)[n+](C)c3ccccc32)C1 (stereo not drawn) | 0 | 0 | 171.8 | 0
COc1ccc(CCNC(=O)c2ccc(NS(=O)(=O)c3ccc4[nH]c(=O)[nH]c4c3)cc2)cc1 | 0 | 0 | 0 | 0
CCc1ccc(N2C(=O)CN(Cc3ccccc3)C2=S)cc1 | 0 | 0 | 0 | 0
Cc1cccc(/N=C/c2sc3ccccc3c2O)n1 | 0 | 0 | 0 | 0
COc1ccc(S(=O)(=O)n2nc(OC(=O)c3ccccc3Br)cc2N)cc1 | 0 | 0 | 0 | 0
O=C(CN1C(=O)NC2(CCCC2)C1=O)Nc1ccccc1F | 0 | 0 | 27 | 0
O=C(Oc1cc(=O)n2ccccc2n1)c1ccccc1 | 0 | 0 | - | 38
CS(=O)(=O)n1nc(OC(=O)c2cccc3ccccc23)cc1N | 0 | 0 | 0 | 0
O=C(c1csc2c1CCCC2)n1cccn1 | 0 | 0 | 0 | 78.8
COc1ccc(N2C(=O)c3ccc(C(=O)Nc4ccccc4O)cc3C2=O)cc1 | 0 | 0 | 15 | 0
O=C(CN1C(=O)NC(Cc2c[nH]c3ccccc23)C1=O)Nc1cccc(S(=O)(=O)N2CCOCC2)c1 (stereo not drawn) | 0 | 0 | 25 | 0
Cc1cc(=O)[nH]c(/N=C(\N)Nc2ccc(Oc3ccccc3)cc2)n1 | 0 | 0 | 0 | 0
Cc1nc(-c2ccc3c(c2)OCCCO3)cs1 | 0 | 0 | 0 | 41
Cc1cccn2c(CNCCc3ccccn3)c(C(=O)N3CCOCC3)nc12 | 0 | 0 | 28.9 | 0
CCCCC(Sc1nc(N)c(NC(=O)c2ccco2)c(=O)[nH]1)C(=O)O (stereo not drawn) | 0 | 0 | 0 | 0
O=C(Nc1ccc(Cl)cc1)c1csc(Cc2ccccc2)n1 | 0 | 0 | 0 | 0
CCOC(=O)C(c1ccccc1)C(Nc1ccc(F)cc1)c1ccccn1 (stereo not drawn) | 0 | 0 | 21 | 0
O=c1c2[nH]c3ccc(F)cc3c2ncn1CCC1=CCCCC1 | 0 | 0 | 0 | 0
SMILES | IDE cell activ | IDE cell inh | LANA-H2A inh | HDAC3 inhib
C=CCN(CC=C)CCOc1ccc2ccccc2c1 | 0 | 0 | 0 | 0
Cc1cc(NC(=O)CSc2n[nH]c(N)n2)no1 | 0 | 0 | + | 0
CC1CCCCC1NC(=O)C1CCN(S(=O)(=O)N2CCOCC2)CC1 (stereo not drawn) | 0 | 0 | 26 | ?
C[C@]12CC[C@@H]3c4ccc(O)cc4[C@@H](O)C[C@H]3[C@@H]1CC[C@@H]2O | - | 0 | 26 | 0
COc1ccc(OC)c(NC(=O)CCn2cccc2)c1 | 0 | 0 | 0 | 0
CC(C)(O)CC[C@H](OC(=O)c1ccccc1)[C@](C)(O)[C@H]1CC[C@@]2(O)C3=CC(=O)[C@@H]4C[C@@H](O)[C@H](O)C[C@]4(C)C3CC[C@]12C (stereo partly drawn) | 0 | 0 | 0 | 0
O=[N+]([O-])c1ccc(-c2cn3c(n2)CCC3)cc1 | 0 | 0 | 0 | 0
Cc1nn(C(=O)c2ccccc2)c2c1C(=O)CC(C)(C)C2 | 0 | 0 | 0 | 91
Cc1c(NC(=O)C(C)N(c2ccccc2)S(C)(=O)=O)c(=O)n(-c2ccccc2)n1C (stereo not drawn) | 0 | 0 | 40 | 0
CCCc1cc(=O)[nH]c(SCC(=O)NC)n1 | 0 | 0 | 0 | 0
Cc1ccc(S(=O)(=O)NCCc2ccncc2)cc1C | 0 | 0 | 0 | 0
CS(=O)(=O)c1ccc(Cl)c(NC(=O)COC(=O)CCCN2C(=O)c3cccc4cccc(c34)C2=O)c1 | 0 | 0 | 0 | 0
Cc1c(NC(=O)C(C)OC(=O)/C=C/c2ccccc2)c(=O)n(-c2ccccc2)n1C (stereo not drawn) | 0 | 0 | 0 | 0
CCN1C/C(=C/c2cccs2)c2nc3ccccc3c(C(=O)O)c2C1 | 0 | 0 | 11 | 0
COc1ccc(S(=O)(=O)n2nc(OC(=O)c3cccs3)cc2N)cc1 | 0 | 0 | 0 | 95.3
Cc1cc(S(=O)(=O)N2CCCOC2CNC(=O)C(=O)NCc2cccs2)ccc1F (stereo not drawn) | 0 | 0 | 0 | 0
Cc1ccccc1Nc1nc(N)nc(CCl)n1 | 0 | 0 | 0 | 0
CCCCOc1ncnc2c1[nH]c1ccc(C)cc12 | - | 38 | 0 | -
COc1ccc(NC(=O)c2cc3c([nH]c4ccccc43)c(C)n2)cc1 | 0 | 0 | 0 | 0
COc1ccc(CCC(=O)OCC(=O)Nc2c(C)n(C)n(-c3ccccc3)c2=O)cc1 | 0 | 0 | 0 | 0
O=C(NNC(=O)c1ccccc1O)c1cccc(Br)c1 | 0 | 0 | 0 | 0
COc1ccc(CNc2nc3ccccc3n2C)c(OC)c1 | 0 | 0 | 0 | 0
COc1ccc(C(=O)Nc2nc3cc(OC)c(OC)cc3c(=O)[nH]2)cc1 | 0 | 0 | 0 | 0
Cc1ccc(NC2=C/C(=N/S(=O)(=O)c3cccs3)c3ccccc3C2=O)cc1C | 0 | 0 | 0 | 0
O=C(N/N=C/c1sc2ccccc2c1O)c1cccc2ccccc12 | 0 | 0 | + | 0
SMILES | IDE cell activ | IDE cell inh | LANA-H2A inh | HDAC3 inhib
Cn1nc(C(F)(F)F)c2cc(C(=O)NC3CC3)sc21 | 0 | 0 | 0 | 0
COC(=O)c1cc(NC(=O)c2ccc([N+](=O)[O-])cc2)c(=O)oc1C | 0 | 0 | 13 | 0
Cc1cc(C)nc(Nc2n[nH]c(-c3ccccc3Br)n2)n1 | 0 | 0 | 18 | 0
Cc1cccn2c(=O)c3cc(C(=O)NC4CCCC4)c(=N)n(CCc4ccccc4)c3nc12 | 0 | 0 | 14 | 0
COc1ccc2c(-c3ccccc3)cc(SCC(=O)NC(N)=O)nc2c1 | 25.7 | 0 | 0 | 0
Cc1cc(NC(=O)CCC(=O)N(CC(=O)NC2CCCC2)c2ccccc2)no1 | 0 | 0 | 22 | 0
CSc1nc2cc3c(cc2n1C(=O)c1ccc(C)cc1)OCCO3 | 0 | 0 | 0 | 0
CC(=O)OCCn1c2nc(=O)[nH]c(=O)c-2nc2cc(C)c(C)cc21 | 75 | - | 166 | 0
CCOCCCNC(=O)C(NC(=O)c1ccccn1)c1ccc(C)cc1 (stereo not drawn) | 0 | 0 | 12 | 0
CN(CC(=O)Nc1ccccc1Br)C(=O)c1ccncc1 | 0 | 0 | 29 | 0
O=C(CCCN1C(=O)c2cccnc2C1=O)N1CC(=O)N(CCc2ccccc2)C(=O)C1 | 0 | 0 | 25 | 0
CC(=O)OCC1O[C@@H](O[C@@H]2C[C@H]3C(C)(C)[C@H](OC(C)=O)CC[C@]3(C)[C@H]3CC[C@]45C[C@]4(CC[C@H]5[C@@H](C)C[C@@H](O)[C@H](O)C(C)(C)O)[C@@]32C)[C@H](O)[C@@H](O)[C@@H]1O (stereo partly drawn) | - | 0 | 0 | 42
O=C(O)c1csc(-n2nc(-c3ccccc3)cc2C(F)(F)F)n1 | 0 | 0 | 0 | -
Cc1ccccc1/C(N)=N/OC(=O)c1cccs1 | 0 | 0 | - | -
Cc1c(C(=O)OCCOc2ccccc2)[nH]c2c1C(=O)CCC2 | 0 | 0 | 0 | 0
Cc1cc(C)nc(SCc2nnc(SCC(N)=O)o2)n1 | 0 | 0 | 0 | 0
COc1ccc(C2C(C(=O)c3ccco3)=C(O)C(=O)N2CC2CCCO2)cc1OC (stereo not drawn) | 0 | 0 | 19 | 0
CC(=O)N1CC(=O)N=C1SCC(=O)Nc1nc(-c2ccccc2)c(-c2ccccc2)s1 | 0 | 0 | 0 | 29

Assay outcomes deposited in PubChem by several laboratories.
